Screening results: PubChem BioAssay, National Center for Advancing Translational Sciences (NCATS)
D1 antag – antagonists of human D1 dopamine receptor. AID 504652. P21728. HEK293 TREx D1 cells, calcium flux, dopamine EC80; hits give low values. activity change, negative = inhibition, % at 10 µM. 3.2% of 360,000 active; in the data active = activity change below about -30%; note: % is set by controls: 0 for no effect and ±100 for the full control effect
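Cells carrying a force-coupled, tetracycline-inducible human D1 receptor report calcium flux. Each well gets a 10 s baseline, compound with 180 s monitoring, then an EC80 dopamine stimulus with a second 180 s kinetic read.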
TRHR ag – activates the human TRH receptor; 0.18% of 360,000 active; AID 493084; P34981; TRHR cells, calcium flux fluo-8, FDSS agonist mode; activation, % at 2 µM; note: 0% is about no effect
Target sequence (P34981 whole entry, looked up): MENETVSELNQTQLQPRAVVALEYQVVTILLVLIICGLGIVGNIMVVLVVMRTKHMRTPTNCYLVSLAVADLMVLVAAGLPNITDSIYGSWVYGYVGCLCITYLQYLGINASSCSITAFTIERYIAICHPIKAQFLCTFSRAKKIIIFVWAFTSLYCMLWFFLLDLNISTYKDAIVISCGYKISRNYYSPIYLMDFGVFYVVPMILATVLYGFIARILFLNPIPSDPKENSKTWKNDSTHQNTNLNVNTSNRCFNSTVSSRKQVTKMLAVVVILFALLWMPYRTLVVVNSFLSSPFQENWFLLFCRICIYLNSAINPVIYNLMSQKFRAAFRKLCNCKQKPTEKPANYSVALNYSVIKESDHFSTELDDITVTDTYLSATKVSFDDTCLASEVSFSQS
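TRHR-expressing cells, plated overnight in medium with 10% serum, were loaded with fluo-8 calcium dye at room temperature. After a 10 s baseline, library compound was pin-added and calcium release was recorded kinetically (ex 480/em 530) as agonist response.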
TRHR PAM – allosterically enhances the human TRH receptor; TRHR cells, fluo-8 calcium fluorescence, EC20 TRH enhancement; enhancement, % at 2 µM; 0.66% of 360,000 active; in the data active = enhancement above about 30%; note: 0% is about no effect
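TRHR-expressing cells loaded with fluo-8 calcium dye were read kinetically (ex 480/em 530) during compound addition, then stimulated with an EC20 of TRH (10 nM final). Enhancement of the Gq-mediated intracellular calcium response was scored.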
D1 potentiator – enhances dopamine response at the human D1 receptor. P21728. HEK293 TREx D1 cells, calcium flux, dopamine EC20 potentiation. potentiation, % at 10 µM. 0.036% of 360,000 active; in the data active = potentiation above about 30%; note: 0% is about no effect
D1 ag – human D1 receptor agonism; HEK293 T-REx D1 cells, calcium flux, agonist mode; activation, % at 2 µM; 1% of 360,000 active; AID 504660; note: 0% is about no effect
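Tetracycline-induced HEK293 TREx D1 cells, force-coupled to calcium signalling, were dye-loaded with a no-wash calcium kit. Compound was pin-added after a 10 s baseline. Fluorescence was read kinetically at 1 cycle/s for 180 s, with calcium rises flagged as agonism.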
LDHA block – LDHA (human) enzyme inhibition; 0.15% of 480,000 active; P00338; AID 1347041; purified LDHA, NADH/diaphorase-resazurin fluorescence; hits give low values; activity change, % (values are at about 110 or 230 µM); in the data active = activity change below about -30%;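 note: plate controls were DMSO wells for no effect and wells without enzyme for full effect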
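Enzyme activity of human lactate dehydrogenase 5 (2 nM; 0.06 mM NADH, 0.2 mM pyruvate, 5 min, RT) is measured via a resazurin/diaphorase fluorescence readout of residual NADH.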
The depositor's hits bear a star; . = no result shown; ! = not active in a repeat. This is a sample that favours compounds with a hit; in the whole collection about 3.6% have one here. Cut-off read from the data, not from the text of the source, unless noted: active = activation above about 30%; inactive = the rest.

SMILES	D1 antag	TRHR ag	TRHR PAM	D1 potentiator	D1 ag	LDHA block
CC(C)COc1ccc(C(=O)CCN2CCCCC2)cc1	-23	7	-9	-4	19	-8
O=C(COc1cccc(Cl)c1)NCC(c1cccs1)N1CCOCC1 (stereo unspecified)	-35*	-1	4	-6	1	1
Cc1oc(-c2ccc(C(=O)NCc3ccccc3F)cc2)nc1COc1ccccc1	-54*	1	-20	-4	11	-14
COC(=O)c1ccccc1NC(=O)c1nc(-c2ccc(Cl)cc2)n2c1CCCCC2	-10	1	35*	-4	0	0
Cc1ccc(OCC(=O)c2cc(C)n(Cc3cccs3)c2C)c([N+](=O)[O-])n1	-7	0	39*	-7	12	-1
COC(=O)c1c(C)n(-c2ccc(C)cc2)c2ccc(O)cc12	-62*	0	-4	-9	2	1
O=S(=O)(/C=C/c1ccccc1)N1CCN(c2ccccc2)CC1	13	-1	6	-2	0	-8
Fc1ccc(CNCCCSc2nnnn2-c2ccccc2)cc1	-43*	-1	6	5	161*	-5
O=C(C1=NN(c2ccccc2)C2C(=O)N(c3ccccc3Cl)C(=O)C12)c1ccccc1 (stereo unspecified)	-10	58*	5	-5	193*	5
CC(C)N=C(NC#N)SCc1ccccc1	-47*	-1	-3	-4	2	-2
CCc1cc2c(SCc3ccc(C(=O)OC)o3)ncnc2s1	-32*	0	-2	-2	2	4
COC1=C/C(=C/c2c(N)n3nc(CC(=O)N4CCCC4)sc3nc2=O)C=CC1=O	12	14	-1	-3	16	-4
Cc1nn2c(-c3cccc(NC(=O)c4ccc(Cl)cc4)c3)nnc2c2ccccc12	4	-1	42*	-3	0	-9
COc1cc(OC)c2c(-c3ccccc3)cc(=O)oc2c1C(CC(=O)N1CCCC1)c1ccc2c(c1)OCO2 (stereo unspecified)	-36*	0	-2	-8	12	1
CCOC(=O)/C(C#N)=C/c1cc(Cl)c(OCCOc2ccc(C(C)CC)cc2)c(OC)c1 (stereo unspecified)	.	.	.	.	.	-6
Cc1nn(-c2ccc3nnc(C)n3n2)c2c1C(c1ccc(OCC(C)C)cc1)CC(=O)N2 (stereo unspecified)	.	.	.	.	.	-10
CC(=O)c1c(C)[nH]c(C(=O)Nc2nc(-c3ccc(Cl)cc3)cs2)c1C	-32*	0	8	-15	21	-5
O=c1cc(CCl)nc(Cc2c(Cl)cccc2Cl)[nH]1	.	.	.	.	.	3
COC(=O)c1ccc(C2C(c3ccc(C)cc3)=C(O)C(=O)N2CCc2ccc(OC)c(OC)c2)cc1 (stereo unspecified)	.	.	.	.	.	11
Clc1cccc(N2CCN(c3ncnc4nc[nH]c34)CC2)c1	-7	0	11	-2	2	13
CC(=O)c1ccc(OCc2ccc3c(c2)OCO3)cc1	.	.	.	.	.	11
CCOC(=O)C(NC(=O)c1cccc(Cl)c1)(OCc1ccc(F)cc1)C(F)(F)F (stereo unspecified)	-35*	-3	13	-3	13	5
O=C(Nc1ccccc1OC(F)F)c1oc2ccccc2c1COc1ccccc1	-8	3	-4	-2	32*	-3
O=C(CC1Sc2ccccc2NC1=O)c1ccc(Br)cc1 (stereo unspecified)	-56*	0	3	-5	0	-10
Cc1nn(CN2CCN(S(=O)(=O)c3ccc(C(C)C)cc3)CC2)c(=O)c2ccccc12	.	.	.	.	.	0
SMILES	D1 antag	TRHR ag	TRHR PAM	D1 potentiator	D1 ag	LDHA block
O=C(c1c(F)cccc1F)N1CCCC(c2nc(-c3ccc(F)cc3)no2)C1 (stereo unspecified)	-31*	0	3	2	6	-7
CN(CC1CC1)C(=O)c1cc(=O)[nH]c2ccc(S(=O)(=O)Nc3ccc(F)cc3)cc12	.	.	.	.	.	7
COc1ccc(N2C(=O)c3cccc4cccc(c34)C2=O)cc1	8	0	-2	-4	1	-4
Cc1ccc(C(=O)N/N=C/CCc2ccccc2)cc1C	.	.	.	.	.	1
Cc1cc(C)c2c(C)c(C(=O)Nc3ccc4c(c3)N(C)C(=O)CO4)oc2c1	.	.	.	.	.	4
COc1cc(C2C(C(=O)C(C)(C)C)=C(O)C(=O)N2Cc2ccccc2)ccc1O (stereo unspecified)	-11	1	-2	7	2	-2
COc1ccc(CN2CCN(Cc3cccc(Oc4ccccc4)c3)CC2)c(OC)c1OC	1	0	2	-3	11	-13
O=C(NCCc1ccccc1)c1ccc(Cl)c([N+](=O)[O-])c1	-36*	1	-3	-2	2	4
COc1cc(NC(=O)c2ccc3c(c2)OCO3)c2ncccc2c1	-31*	1	-4	3	2	2
CCN(CC(=O)Nc1ccc(C(=O)Nc2ccc(OC)cc2)cc1)Cc1nc2ccccc2c(=O)[nH]1	-44*	-2	1	6	4	-1
Cc1ccc(-n2c(C)nc3ccsc3c2=O)cc1	.	.	.	.	.	0
C=CCOc1ccc(NC(=O)c2ccc(Cl)cc2)cc1	.	.	.	.	.	1
Cc1nc(SCC(=O)NC(c2ccc3c(c2)OCCCO3)C(C)C)c(C#N)c(C)c1C (stereo unspecified)	.	.	.	.	.	3
O=C1Nc2ccc(Cl)cc2C12Nc1ccccc1-c1nnc(SCc3ccccc3F)nc1O2 (stereo unspecified)	-45*	-1	4	-11	3	11
CCCOc1ccc(C(=O)NCC2CCCO2)cc1Br (stereo unspecified)	.	.	.	.	.	3
CN1/C(=C/C=C(C#N)C#N)C(C)(C)c2ccccc21	5	0	5	12	116*	-4
CS(=O)(=O)Nc1ccccc1NC(=O)Cc1ccc2c(c1)CCC2	.	.	.	.	.	-10
Nc1c(C(=O)NCc2ccccc2)nnn1Cc1cccc(Br)c1	2	0	0	-1	2	-3
CCCCN(C(=O)c1cccc(C)c1)c1c(N)n(CCC)c(=O)[nH]c1=O	-7	0	41*	0	3	-2
CCN(Cc1ccccc1)S(=O)(=O)c1ccc(S(=O)(=O)N2CCN(CCC#N)CC2)cc1	-42*	1	-10	-5	-1	-1
Clc1ccc(Nc2ccc(NCc3ccccc3)nn2)cc1	-25	0	-2	-5	14	-20
CN1/C(=C\C=O)C(C)(C)c2ccccc21	5	-1	-2	-4	0	-4
